Assays:
Experiment in all cases: growth AUC relative to DMSO control (median of replicates) (fraction); higher = more growth (less inhibition), active = hit call of the paper
Conditions in all cases: 20 µM; 24 h;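 active = AUC reduced over 20% with Padj below 0.05 in at least 2 of 3 replicates; inactive = otherwise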
Akkermansia muciniphila = system: Akkermansia muciniphila
In short: (§1)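 Gut bacteria were grown singly in mGAM at 37 °C without oxygen, from OD600 0.05, alongside 20 µM compound in 1% DMSO, and OD600 was read each hour for 24 h. Area under the growth curve was normalised to the median of solvent-only wells per plate, or to row and column medians on the industrial chemical plate. The minimum OD was set to 0 beforehand, and the reported value is the median of three biological replicates grown on separate days.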

Bacteroides caccae = system: Bacteroides caccae
In short: as §1

Bacteroides clarus = system: Bacteroides clarus
In short: as §1

Bacteroides dorei = system: Bacteroides dorei
In short: as §1

Bacteroides stercoris = system: Bacteroides stercoris
In short: as §1

[1] = system: Bacteroides thetaiotaomicron
In short: as §1

Bacteroides uniformis = system: Bacteroides uniformis
In short: as §1

[2] = system: Bifidobacterium longum subsp. longum
In short: as §1

Clostridium difficile = system: Clostridium difficile
In short: as §1

Collinsella aerofaciens = system: Collinsella aerofaciens
In short: as §1

Coprococcus comes = system: Coprococcus comes
In short: as §1

Escherichia coli ED1a = system: Escherichia coli ED1a
In short: as §1

Escherichia coli IAI1 = system: Escherichia coli IAI1
In short: as §1

Eubacterium rectale = system: Eubacterium rectale
In short: as §1

[3] = system: Fusobacterium nucleatum subsp. animalis
In short: as §1

Lactobacillus gasseri = system: Lactobacillus gasseri
In short: as §1

Lactobacillus paracasei = system: Lactobacillus paracasei
In short: as §1

Odoribacter splanchnicus = system: Odoribacter splanchnicus
In short: as §1

[4] = system: Parabacteroides distasonis
In short: as §1

Parabacteroides merdae = system: Parabacteroides merdae
In short: as §1

Measured: growth AUC

CCCCOC(=O)N(C)SN(C)C(=O)Oc1cccc2c1OC(C)(C)C2
inactive: Akkermansia muciniphila 1.03 | Bacteroides caccae 1.02 | Bacteroides clarus 0.969 | Bacteroides dorei 1.01 | Bacteroides stercoris 1.08 | [1] 1.04 | Bacteroides uniformis 1 | [2] 1.11 | Clostridium difficile 0.992 | Collinsella aerofaciens 1.01 | Coprococcus comes 1 | Escherichia coli ED1a 1.07 | Escherichia coli IAI1 1.01 | Eubacterium rectale 1.2 | [3] 0.942 | Lactobacillus gasseri 0.966 | Lactobacillus paracasei 1.05 | Odoribacter splanchnicus 1.03 | [4] 1.03 | Parabacteroides merdae 1.01

CCN(CC)C(=O)/C(Cl)=C(/C)OP(=O)(OC)OC
inactive: Akkermansia muciniphila 1.19 | Bacteroides caccae 1 | Bacteroides clarus 0.975 | Bacteroides dorei 0.921 | Bacteroides stercoris 0.977 | [1] 0.958 | Bacteroides uniformis 0.979 | [2] 1.02 | Clostridium difficile 0.94 | Collinsella aerofaciens 0.967 | Coprococcus comes 0.978 | Escherichia coli ED1a 0.942 | Escherichia coli IAI1 0.953 | Eubacterium rectale 1.08 | [3] 1 | Lactobacillus gasseri 0.886 | Lactobacillus paracasei 0.969 | Odoribacter splanchnicus 0.935 | [4] 0.888 | Parabacteroides merdae 0.978

CCOP(=S)(OCC)Oc1cc(C)nc(C(C)C)n1
inactive: Akkermansia muciniphila 1.04 | Bacteroides caccae 1.02 | Bacteroides clarus 1 | Bacteroides dorei 1.03 | Bacteroides stercoris 0.972 | [1] 1.01 | Bacteroides uniformis 1.02 | [2] 0.972 | Clostridium difficile 1.02 | Collinsella aerofaciens 0.986 | Coprococcus comes 0.982 | Escherichia coli ED1a 1 | Escherichia coli IAI1 0.992 | Eubacterium rectale 1.12 | [3] 1.03 | Lactobacillus gasseri 1.02 | Lactobacillus paracasei 1.03 | Odoribacter splanchnicus 0.999 | [4] 0.924 | Parabacteroides merdae 1

Nc1nc(N)[nH]c(=O)n1
inactive: Akkermansia muciniphila 1.05 | Bacteroides caccae 1.02 | Bacteroides clarus 0.994 | Bacteroides dorei 1.04 | Bacteroides stercoris 1 | [1] 1.01 | Bacteroides uniformis 1.01 | [2] 1.02 | Clostridium difficile 1 | Collinsella aerofaciens 1.1 | Coprococcus comes 1.02 | Escherichia coli ED1a 1.02 | Escherichia coli IAI1 1.03 | Eubacterium rectale 0.978 | [3] 0.964 | Lactobacillus gasseri 0.982 | Lactobacillus paracasei 1.04 | Odoribacter splanchnicus 0.956 | [4] 1.05 | Parabacteroides merdae 1.01

COC(=O)NS(=O)(=O)c1ccc(N)cc1
active: Parabacteroides merdae 0.774
inactive: Akkermansia muciniphila 1 | Bacteroides caccae 0.901 | Bacteroides clarus 0.995 | Bacteroides dorei 0.916 | Bacteroides stercoris 0.959 | [1] 0.948 | Bacteroides uniformis 0.867 | [2] 1.03 | Clostridium difficile 0.913 | Collinsella aerofaciens 0.876 | Coprococcus comes 1.01 | Escherichia coli ED1a 0.972 | Escherichia coli IAI1 0.975 | Eubacterium rectale 1.28 | [3] 0.939 | Lactobacillus gasseri 0.848 | Lactobacillus paracasei 0.903 | Odoribacter splanchnicus 1.1 | [4] 1.08

CC(Oc1ccc(Cl)cc1Cl)C(=O)O (stereo not given)
inactive: Akkermansia muciniphila 1.09 | Bacteroides caccae 1.02 | Bacteroides clarus 0.987 | Bacteroides dorei 0.942 | Bacteroides stercoris 0.981 | [1] 1 | Bacteroides uniformis 0.979 | [2] 1.04 | Clostridium difficile 1.01 | Collinsella aerofaciens 0.976 | Coprococcus comes 1.02 | Escherichia coli ED1a 0.978 | Escherichia coli IAI1 0.966 | Eubacterium rectale 1.04 | [3] 0.97 | Lactobacillus gasseri 0.927 | Lactobacillus paracasei 0.989 | Odoribacter splanchnicus 0.965 | [4] 0.857 | Parabacteroides merdae 0.973

CC(C)(C)C(O)(CCc1ccc(Cl)cc1)Cn1cncn1 (stereo not given)
inactive: Akkermansia muciniphila 0.856 | Bacteroides caccae 0.965 | Bacteroides clarus 1.01 | Bacteroides dorei 1.03 | Bacteroides stercoris 1.1 | [1] 0.98 | Bacteroides uniformis 0.959 | [2] 0.956 | Clostridium difficile 1.06 | Collinsella aerofaciens 1.06 | Coprococcus comes 1.02 | Escherichia coli ED1a 1.01 | Escherichia coli IAI1 0.991 | Eubacterium rectale 0.879 | [3] 1.05 | Lactobacillus gasseri 1.04 | Lactobacillus paracasei 0.968 | Odoribacter splanchnicus 0.973 | [4] 0.903 | Parabacteroides merdae 0.962

Clc1ccc(Cl)cc1
inactive: Akkermansia muciniphila 1.01 | Bacteroides caccae 0.991 | Bacteroides clarus 0.989 | Bacteroides dorei 0.899 | Bacteroides stercoris 1.08 | [1] 1.01 | Bacteroides uniformis 1.01 | [2] 1.07 | Clostridium difficile 0.987 | Collinsella aerofaciens 0.972 | Coprococcus comes 0.985 | Escherichia coli ED1a 1 | Escherichia coli IAI1 1 | Eubacterium rectale 1.05 | [3] 1.1 | Lactobacillus gasseri 0.981 | Lactobacillus paracasei 0.936 | Odoribacter splanchnicus 1.03 | [4] 0.999 | Parabacteroides merdae 1.02

CCOC(=O)c1cn2nc(OP(=S)(OCC)OCC)cc2nc1C
inactive: Akkermansia muciniphila 1.14 | Bacteroides caccae 0.973 | Bacteroides clarus 0.945 | Bacteroides dorei 0.904 | Bacteroides stercoris 0.876 | [1] 0.991 | Bacteroides uniformis 0.834 | [2] 1.05 | Clostridium difficile 0.988 | Collinsella aerofaciens 0.967 | Coprococcus comes 0.952 | Escherichia coli ED1a 0.981 | Escherichia coli IAI1 0.97 | Eubacterium rectale 1.13 | [3] 0.938 | Lactobacillus gasseri 0.908 | Lactobacillus paracasei 0.911 | Parabacteroides merdae 0.909
active: Odoribacter splanchnicus 0.692 | [4] 0.662

N#Cc1nn(-c2c(Cl)cc(C(F)(F)F)cc2Cl)c(N)c1S(=O)C(F)(F)F (stereo not given)
inactive: Akkermansia muciniphila 1.07 | Bacteroides caccae 0.964 | Bacteroides clarus 0.881 | Bacteroides dorei 0.897 | Bacteroides stercoris 0.95 | [1] 0.986 | Bacteroides uniformis 0.895 | [2] 0.951 | Clostridium difficile 0.966 | Collinsella aerofaciens 1.04 | Coprococcus comes 1 | Escherichia coli ED1a 1.01 | Escherichia coli IAI1 0.981 | Eubacterium rectale 0.951 | [3] 0.974 | Lactobacillus gasseri 0.811 | Lactobacillus paracasei 0.98 | Odoribacter splanchnicus 0.93 | Parabacteroides merdae 0.87
active: [4] 0.714

CC(C)(C)C(O)/C(=C/c1ccc(Cl)cc1Cl)n1cncn1 (mixture of isomers)
inactive: Akkermansia muciniphila 1 | Bacteroides caccae 0.869 | Bacteroides clarus 0.947 | Bacteroides dorei 0.854 | Bacteroides stercoris 1.32 | [1] 0.88 | Bacteroides uniformis 0.874 | [2] 1.02 | Clostridium difficile 0.964 | Collinsella aerofaciens 1.03 | Coprococcus comes 0.959 | Escherichia coli ED1a 0.983 | Escherichia coli IAI1 0.979 | Eubacterium rectale 0.992 | [3] 1 | Lactobacillus gasseri 0.836 | Lactobacillus paracasei 0.997 | Odoribacter splanchnicus 0.86 | [4] 0.938 | Parabacteroides merdae 0.907

CNC(=O)Oc1cccc(N=CN(C)C)c1.Cl
inactive: Akkermansia muciniphila 1.18 | Bacteroides caccae 1.03 | Bacteroides clarus 1.03 | Bacteroides dorei 1.02 | Bacteroides stercoris 1.12 | [1] 1.02 | Bacteroides uniformis 0.993 | [2] 1.06 | Clostridium difficile 1.02 | Collinsella aerofaciens 1.04 | Coprococcus comes 1.04 | Escherichia coli ED1a 1 | Escherichia coli IAI1 1.05 | Eubacterium rectale 1.04 | [3] 1.07 | Lactobacillus gasseri 1.02 | Lactobacillus paracasei 1.04 | Odoribacter splanchnicus 1.02 | [4] 1.03 | Parabacteroides merdae 1.02

Cc1ccc2nc3sc(=O)sc3nc2c1
inactive: Akkermansia muciniphila 1.04 | Bacteroides caccae 0.982 | Bacteroides clarus 1.01 | Bacteroides dorei 0.985 | Bacteroides stercoris 0.879 | [1] 1 | Bacteroides uniformis 1.04 | [2] 1.07 | Clostridium difficile 1.02 | Collinsella aerofaciens 0.982 | Coprococcus comes 0.964 | Escherichia coli ED1a 0.969 | Escherichia coli IAI1 0.948 | Eubacterium rectale 1.02 | [3] 1.04 | Lactobacillus gasseri 0.915 | Lactobacillus paracasei 0.954 | Odoribacter splanchnicus 1.14 | [4] 0.924 | Parabacteroides merdae 0.954

CC(C)C1(C)N=C(c2ncccc2C(=O)O)NC1=O (stereo not given)
inactive: Akkermansia muciniphila 0.976 | Bacteroides caccae 0.918 | Bacteroides clarus 1.01 | Bacteroides dorei 0.761 | Bacteroides stercoris 1.17 | [1] 0.974 | Bacteroides uniformis 1.02 | [2] 1 | Clostridium difficile 0.991 | Collinsella aerofaciens 0.978 | Coprococcus comes 1.02 | Escherichia coli ED1a 0.993 | Escherichia coli IAI1 0.974 | Eubacterium rectale 1.01 | [3] 1.04 | Lactobacillus gasseri 0.946 | Lactobacillus paracasei 1.03 | Odoribacter splanchnicus 0.989 | [4] 1.04 | Parabacteroides merdae 0.997

O=C1c2ccccc2C(=O)N1SC(Cl)(Cl)Cl
inactive: Akkermansia muciniphila 1 | Bacteroides caccae 1.02 | Bacteroides clarus 0.977 | Bacteroides dorei 1.04 | Bacteroides stercoris 0.995 | [1] 0.999 | Bacteroides uniformis 1.05 | [2] 0.988 | Clostridium difficile 1.01 | Collinsella aerofaciens 0.983 | Coprococcus comes 1.01 | Escherichia coli ED1a 0.996 | Escherichia coli IAI1 1.02 | Eubacterium rectale 1.06 | [3] 1.02 | Lactobacillus gasseri 1.01 | Lactobacillus paracasei 0.963 | Odoribacter splanchnicus 1.02 | [4] 1.06 | Parabacteroides merdae 1.05

Source: the supplement of paper PMC12669032
